# VCAM1 pot = TNF alpha stimulated VCAM1 expression potentiation; HUVEC TNFa-stimulated VCAM-1 immunofluorescence, high-content imaging; scaled per plate to unstimulated/TNFa-only wells; activation, % at 2 µM; 93,000 compounds, 0.19% hits; AID 808;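 active = activation above the screen mean plus 3 SD, with well images confirming the hit on visual review, cut at about 28% in these data, passing the limit was not always enough; inconclusive = activation above that limit but images do not confirm it; inactive = activation not above that limit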;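 also: signal is the number of cytoplasmic VCAM-1 stained grains per positive cell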
# VCAM1 pot conf = potentiators of TNFa-induced VCAM1 expression, confirmation, imaging, HUVEC, triplicate retest | activation, % at 2 µM | AID 1034 | HUVEC TNFa-stimulated VCAM-1 immunofluorescence imaging | shares compounds with VCAM1 pot | 230 tested, under 10 active;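 active = activation above 30% in triplicate retests at 2 µM, then confirmed by visual review of the well images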;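 also: scaled per plate between unstimulated and TNFa-stimulated DMSO control wells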
# An asterisk follows results filed as active; ? = inconclusive. The sample as a whole holds a higher share of hits than the screen did.
SMILES,VCAM1 pot,others
O=C(Cn1cnc([N+](=O)[O-])c1)Nc1cc(Oc2ccc(Cl)cc2Cl)cc([N+](=O)[O-])c1,-11.3,
C/C(NC(=O)c1cccs1)=C1\C(=O)C[C@@H]2[C@H]1C2(C)C,0.6,
CCCSc1nnc(-c2cnn(-c3ccccc3)c2-n2cccc2)n1C,36.2*,VCAM1 pot conf=-2.8
Cc1ccc(Oc2ncccc2/C=N/OCc2ccc(Cl)c(Cl)c2)cc1,0.5,
NC(=O)c1c(NC(=O)Cc2cccs2)sc2c1CCC2,-92.5,
Cc1ccc(S(=O)(=O)NC(C)(C)CSc2nnc(N)s2)cc1,3.2,
CCOC(=O)Cc1csc(NC(=O)c2ccc(C)o2)n1,-5.6,
O=C(NCC1COc2ccccc2O1)c1cc2ccccc2o1 (stereo not given),-16.0,
CCCc1ccc(-c2cc(NC(=O)CSc3n[nH]c(N)n3)n(-c3ccccc3)n2)cc1,-14.3,
O=C(CCN1CCc2ccccc21)c1ccc2c(c1)OCCO2,67.4*,VCAM1 pot conf=0.0
O=C(c1ccccc1)c1cc[n+]([O-])cc1,62.5*,VCAM1 pot conf=-11.3
COc1ccc(/C=N/n2c(-c3ccco3)nc3ccccc3c2=O)cc1,2.9,
Nc1cc(-c2ccccc2)nn1Cc1ccc(Cl)cc1,-1.4,
COC(=O)CSC(C(=O)Nc1ccc(C)c(C)c1)c1ccccc1 (stereo not given),-0.7,
O=S(=O)(Nc1ccc(-n2cccc2)cc1)c1ccccc1,-39.5,
NC(=O)C1CCN(C(=O)CCCCCn2c(=O)[nH]c3ccsc3c2=O)CC1,?,VCAM1 pot conf=-6.7
Cc1oc(C(=O)O)cc1CSCc1cc(C(=O)O)c(C)o1,3.8,
CCCCC1CC1C(=O)Nc1ncc2c(n1)CC(C)(C)CC2=O (stereo not given),2.7,
COc1nc(C)nc2c1ccc1ccccc12,-5.6,
COCCCn1c(-c2ccccc2)nc2ccccc2c1=O,30.8*,VCAM1 pot conf=-2.4
CC(C)(C)N1CC2(c3ccccc3)CN(C(C)(C)C)CC(c3ccccc3)(C1)C2=O,-2.1,
CCOC(=O)c1c(-c2ccc(Cl)cc2)cn2ccccc12,-3.7,
O=C(Cc1ccccc1)Nc1cccc(N2CCCC2)c1,38.3,
Cc1cc(C)cc(C(=O)N2CCC(C(N)=O)CC2)c1,-7.1,
Cc1ccc(CNC(=O)CS(=O)CC(=O)O)cc1 (stereo not given),8.1,
SMILES,VCAM1 pot,others
CCOc1ccc(C2/C(=C(/O)c3ccc(OC)cc3)C(=O)C(=O)N2c2cc(C)on2)cc1OC (stereo not given),57.6*,VCAM1 pot conf=-4.4
O=CN(Cc1ccco1)C1(C(=O)NC2CCCCC2)CCCCC1,36.6*,VCAM1 pot conf=-3.9
O=C(COc1ccc(Br)cc1)N1CCN(c2ccccc2)CC1,7.7,
CCOC(=O)C1CCCN(c2ncnc3c2cnn3-c2ccc(Cl)cc2)C1 (stereo not given),39.7*,VCAM1 pot conf=-11.9
CCOC(=O)C1CCN(c2c(NCCCN(CC)c3ccccc3)c(=O)c2=O)CC1,-24.1,
Cc1ccc(-n2nc3c(c2NC(=O)c2c(-c4ccccc4Cl)noc2C)CSC3)cc1,-0.4,
Cc1nc(-c2cccc(-c3noc(C)n3)c2)no1,-37.0,
CC(C)n1c(SC2CCOC2=O)nc2ccccc21 (stereo not given),-9.5,
CCCOC(=O)CSC1=C(C#N)C(c2ccccc2OC)C(C#N)C(=O)N1 (stereo not given),-91.6,
CC(Oc1ccc(Cl)cc1Cl)C(=O)Nc1ccc2oc(-c3ccncc3)nc2c1 (stereo not given),5.9,
COC(=O)C1=C(C)N(C2CCCC2)C(=O)C1(NC(C)=O)C(F)(F)F (stereo not given),14.4,
O=C1Nc2c(c(=O)[nH]c(=O)n2-c2ccccc2F)C(C(F)(F)F)(C(F)(F)F)N1,27.5,
N#Cc1nc(-c2ccc(OCc3ccccc3)cc2)oc1N1CCOCC1,-1.0,
Cc1ccc(Sc2ncccc2COC(=O)Nc2ccccc2)cc1,13.9,
O=C(N/N=C/c1cc2c(cc1Cl)OCO2)c1ccccn1,1.3,
CCc1nnc(NC(=O)c2cc3c(s2)CCCCC3)s1,9.0,
CCCCn1c(SCC(=O)c2ccc3c(c2)OCCO3)nnc1-c1ccco1,-1.5,
Cc1ccc(NCc2nnc(SCC(=O)N(Cc3ccccc3)C(C)(C)C)o2)c(C)c1,-4.7,
O=C(COc1ccc(S(=O)(=O)N2CCCCC2)cc1)NC1CCCCC1,-3.8,
CCOc1nc(-c2ccncc2)nc2ccccc12,43.4*,VCAM1 pot conf=-8.9
COc1ccc(OCC(=O)N2CC3(C)CC2CC(C)(C)C3)cc1 (stereo not given),-18.0,
c1ccc(-c2nnc3sc(-c4ccncc4)nn23)cc1,-7.2,
COc1ccc(S(=O)(=O)NCC2CCC(C(=O)N3CCC4(CC3)OCCO4)CC2)cc1 (stereo not given),?,VCAM1 pot conf=-16.9
CCc1nnc(NC(=O)CN2CCOCC2)s1,85.1*,VCAM1 pot conf=-10.4
CCCOc1ccc(CC(=O)NCc2ccco2)cc1OC,-1.7,
SMILES,VCAM1 pot,others
CCN(CCNC(=O)C1CCCN(S(=O)(=O)CC)C1)c1ccccc1 (stereo not given),-7.7,
COc1ccc(C(=O)NCC(C)(C)SCc2c(C)cc(C)cc2C)cc1,3.9,
CCOC(=O)CNC(=O)CSc1nc2sc(C)c(C)c2c(=O)n1C,-4.4,
CCCCCC(=O)N1CCN(CCN=CC2=C(O)CC(c3cccs3)CC2=O)CC1 (stereo not given),-15.8,
COC(=O)c1ccc(C)c(NC(=O)C2COc3ccccc3O2)c1 (stereo not given),-7.4,
Cc1cc(C)n(C(=O)COc2ccc(Cl)cc2Cl)n1,43.3*,VCAM1 pot conf=-12.0
CCOC(=O)N1CCC(n2c(=S)[nH]c3cc(OC)c(OC)cc3c2=O)CC1,0.7,
CSC1=NCCN1C(=O)COc1ccc2ccccc2c1,30.1*,VCAM1 pot conf=-10.1
Cc1ccccc1Cn1nnc2c1C(=O)c1ccccc1C2=O,46.2*,VCAM1 pot conf=-13.0
Cc1ccc(C2/C(=C(/O)c3ccc(OC(C)C)cc3)C(=O)C(=O)N2CCN2CCOCC2)cc1 (stereo not given),-4.6,
Cn1c(-c2ccc3c(c2)OCO3)cnc1NCc1ccccc1,50.9*,VCAM1 pot conf=-10.2
O=C(O)c1ccc(NC(CSCc2cccc(F)c2)C(=O)O)c([N+](=O)[O-])c1 (stereo not given),2.7,
CCOC(=O)c1[nH]c2ccc(OC)cc2c1C,-4.2,
CCN(CC)CC(C(=O)N(CC)CC)P(=O)(c1ccccc1)c1ccccc1 (stereo not given),-6.1,
O=C(C1CCCN(S(=O)(=O)Cc2ccccc2)C1)N1CCCCC1 (stereo not given),9.9,
CC(C)(C)n1[nH]c2c3c(ccc2c1=O)C(=O)c1ccccc1C3=O,37.0*,VCAM1 pot conf=-3.7
O=C(COc1cccc(Oc2ccccc2)c1)Nc1ncccn1,-9.5,
CCOC(=O)c1cnn(-c2cc(C)c3ccccc3n2)c1N,-1.8,
O=S(=O)(N1CCCCCC1)N1CCN(S(=O)(=O)N2CCCCC2)CC1,-27.8,
CCOC(=O)C1CCCN(S(=O)(=O)c2ccc(F)c(C(=O)Nc3ccc(F)c(F)c3)c2)C1 (stereo not given),-0.6,
CCn1cc(C(=O)N=c2sc3ccccc3n2C)c(=O)c2ccc(C)nc21,0.0,
CC1CCc2nn(CC(=O)Nc3c(F)cc(F)cc3Br)cc2C1 (stereo not given),-7.2,
CC(C)[C@H](NC(=O)Nc1ccccc1F)C(=O)O,-7.6,
O=C(CCc1ccccc1)Nc1ccc(N2CCOCC2)c(Cl)c1,-5.1,
CCOc1cc(NC(=O)c2ccccn2)c(OCC)cc1NC(=O)CC(C)C,-9.0,
Cc1oc(-c2ccccc2F)nc1CN1CCC(C(=O)NC2CC2)CC1,8.0,
CCOC(=O)C1(P(=O)(c2ccc(Cl)cc2)c2ccc(Cl)cc2)CCC1,-0.6,
COc1cccc(N2CCN(Cc3nc(N)nc(N4CCCc5ccccc54)n3)CC2)c1,23.8,
OC(CN1C2=NCCN2c2ccccc21)c1ccc2c(c1)OCO2 (stereo not given),-6.2,

# From PubChem
